CaV13 ICDI inh – Primary screen for inhibitors of IQ motif and Ca2+-dependent inactivation inhibitor domain binding in CACNA1D, Förster resonance energy transfer in living cells, …; HEK cells, CFP/YFP FRET ICDI-IQ, plate reader, 10 min; percent FRET-ratio fall versus neutral wells; inhibition, % at 12.3 µM; actives 0.098% (n = 340,000);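 active means mean replicate inhibition of at least 30% and at least 1% of replicates passing that level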
GSIS activator – GLuc luminescence reporter in INS-1E cells, primary screen for activators of glucose-dependent secretion of insulin | activation, % at 16.6 µM | INS-1E GLuc reporter insulin secretion, 2-3 h | actives 0.61% (n = 370,000);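 active means lowest replicate activation of at least 40%, so every replicate reaches that level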
Ecoli rRNA inh – inhibits bacterial ribosomal RNA function over humanized ribosomes; E. coli WT GFP vs humanized-ribosome RFP mutants, fluorescence, 24 h; stronger effect = lower value; DMSO median 0, no signal -100; GFP signal change (wild-type ribosome), % (test concentration not listed); actives 1.6% (n = 350,000); AID 720706;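 active means significant combined selectivity score with lowered wild-type GFP, culture density cut under 30%, mutant RFP and density less affected; inactive means any of these conditions unmet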
DENV2 CPE rescue – DENV2-induced cell death inhibition; DENV2-infected cells, cytopathic effect rescue, plate reader; CPE inhibition, % at 9.99 µM; actives 1.7% (n = 350,000); AID 651640; in the data active means CPE inhibition above about 20%, passing the limit was not always enough; tested in BHK-21 cells
ERAP1 inh – ERAP1 (human) enzyme inhibition; Q9NZ08; recombinant ERAP1, Leu-AMC fluorescence, 60 min; inhibition, % at 10.7 µM; actives 0.15% (n = 340,000);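 active means mean replicate inhibition of at least 30%, or all replicates individually reaching that 30% level; inactive means mean below 30% and not every replicate reaching it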
Target sequence (Q9NZ08 whole entry, looked up): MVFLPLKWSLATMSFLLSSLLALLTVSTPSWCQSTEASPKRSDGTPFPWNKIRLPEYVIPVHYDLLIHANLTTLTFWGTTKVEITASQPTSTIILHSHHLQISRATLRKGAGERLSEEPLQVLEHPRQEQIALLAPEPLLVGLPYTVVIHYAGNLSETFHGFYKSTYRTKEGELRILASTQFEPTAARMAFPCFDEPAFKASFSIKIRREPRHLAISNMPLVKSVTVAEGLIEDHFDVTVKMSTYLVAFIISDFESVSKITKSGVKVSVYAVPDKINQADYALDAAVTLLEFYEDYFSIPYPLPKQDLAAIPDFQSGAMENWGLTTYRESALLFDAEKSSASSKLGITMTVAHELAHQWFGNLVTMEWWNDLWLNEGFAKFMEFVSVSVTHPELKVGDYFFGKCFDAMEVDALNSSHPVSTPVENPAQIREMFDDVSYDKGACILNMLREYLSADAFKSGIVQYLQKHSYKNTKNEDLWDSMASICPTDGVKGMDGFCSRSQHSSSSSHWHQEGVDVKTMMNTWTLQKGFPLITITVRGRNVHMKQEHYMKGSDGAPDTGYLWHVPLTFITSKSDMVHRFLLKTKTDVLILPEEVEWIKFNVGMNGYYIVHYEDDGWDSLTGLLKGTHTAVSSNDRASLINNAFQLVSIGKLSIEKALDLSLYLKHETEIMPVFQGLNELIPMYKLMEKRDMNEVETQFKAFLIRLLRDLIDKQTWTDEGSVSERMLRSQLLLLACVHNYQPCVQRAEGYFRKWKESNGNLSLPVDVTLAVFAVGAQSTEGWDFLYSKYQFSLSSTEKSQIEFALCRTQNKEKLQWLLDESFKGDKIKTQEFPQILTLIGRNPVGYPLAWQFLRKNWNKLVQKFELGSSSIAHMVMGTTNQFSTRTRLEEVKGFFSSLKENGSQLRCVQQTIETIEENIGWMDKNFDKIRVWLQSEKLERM
PGC1a acetyl inh – lowers PGC1a acetylation signal in U2OS cells. AlphaScreen anti-acetyl-lysine; with virally co-expressed GCN5 acetyltransferase. inhibition, % at 15.6 µM. actives 0.17% (n = 350,000). AID 651687;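 active means every replicate shows inhibition of at least 40%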
Hits are given with their value; n = inactive; u = inconclusive; x = no result given; ! = not confirmed by another sample. Rows were chosen to be rich in hits. Some 3.2% of all compounds tested hit in one or more screens of this group.

SMILES	CaV13 ICDI inh	GSIS activator	Ecoli rRNA inh	DENV2 CPE rescue	ERAP1 inh	PGC1a acetyl inh
C[C@H](CO)N1C[C@H](C)[C@@H](CN(C)Cc2cccc(C(=O)O)c2)Oc2cc(C#CCC3CCCC3)ccc2S1(=O)=O	x	x	x	n	x	n
Cc1c(Cl)cccc1NC(=S)C(=C([O-])c1ccc(Cl)s1)[n+]1ccccc1	n	x	-11	u	n	x
O=C(C[C@@H]1CC[C@@H]2[C@H](COC[C@H](O)CN2C(=O)c2ccc(F)cc2)O1)NCCCN1CCOCC1	x	n	n	n	n	n
O=C(Cc1ccccn1)N[C@@H]1CC[C@@H](CC(=O)N2CCCCC2)O[C@@H]1CO	x	n	n	n	n	n
CC(OC(=O)Cc1ccc(F)cc1)C(=O)NCc1ccc2c(c1)OCO2 (stereo not given)	n	n	n	n	n	n
C[C@@H]1CN([C@H](C)CO)C(=O)c2cc(C#C[C@@H](C)O)cnc2O[C@H]1CN(C)C(=O)c1ccc(F)cc1	n	n	n	43.3!	n	n
CO[C@@H]1CN(C)C(=O)c2ccc(NC(=O)C3CCOCC3)cc2OC[C@H](C)N(Cc2nccs2)C[C@@H]1C	x	n	n	u	n	n
CCCCc1c(O)nc(SCC(=O)c2ccccc2)n(-c2ccccc2)c1=O	n	n	-18	n	n	n
CCOC(=O)c1cc2c(=O)n3ccccc3nc2n(Cc2ccco2)c1=NC(=O)c1ccccc1OC	n	n	n	n	36.1	n
O=[N+]([O-])c1cccc(Oc2ncccc2[N+](=O)[O-])c1	n	77.6	n	n	n	n
CCOC(=O)/C(=N\Nc1ccccc1[N+](=O)[O-])c1csc(N)n1	n	n	-27	n	n	n
C[C@H](CO)N1C[C@H](C)[C@@H](CN(C)S(=O)(=O)c2ccc(Cl)cc2)OCCCC[C@H](C)Oc2ccc(N(C)C)cc2C1=O	x	n	n	x	x	n
O=C(Cc1csc(NC(=O)Nc2cccc(Cl)c2)n1)NCc1cccnc1	n	n	n	n	n	n
O=S(=O)(N[C@@H]1CC[C@H](CCn2cc(-c3ccccn3)nn2)O[C@@H]1CO)c1cccc(F)c1	x	n	n	n	n	n
COc1cc2c(cc1NC(=O)/C=C/c1ccc([N+](=O)[O-])cc1)oc1ccccc12	n	n	n	39	n	n
Clc1ccc(-n2nnnc2-c2cnc3ccccc3c2-c2ccccc2)cc1	n	x	-21.2	n	n	n
CCN(CC)C(=O)Oc1nnc(SC(C)C)n1-c1ccc(Cl)cc1	n	x	-29	n	n	n
Cc1cc(Br)c(OCc2ccc(C(=O)N/N=C3\CC(=O)CC(C)(C)C3)cc2)c(Br)c1	n	n	n	76	n	x
COc1ccc([C@@H]2[C@@H]3C(=O)N(C(C)(C)C)C(=O)[C@@H]3[C@]3(Cc4ccccc4)C(=O)N(c4ccc(OC)cc4)C(=O)N23)cc1	n	n	n	u	n	n
C[C@@H]1CN([C@H](C)CO)S(=O)(=O)c2ccc(-c3ccccc3F)cc2O[C@H]1CN(C)Cc1cccnc1	x	n	n	n	n	n
CN(C)C(=O)c1cccc(-c2ccccc2[C@H]2[C@@H](CO)N(C(=O)C3CC3)[C@H]2C#N)c1	x	n	n	n	n	n
C[C@@H]1CCCCO[C@@H](CN(C)Cc2ccc(Cl)c(Cl)c2)[C@@H](C)CN([C@H](C)CO)C(=O)c2cc(NC(=O)c3ccncc3)ccc2O1	x	n	n	n	n	n
COCC#Cc1ccc([C@@H]2[C@@H](CO)N3CCCCN(C(=O)COC)C[C@H]23)cc1	x	n	n	34	n	n
COc1ccc(NC(=O)COC(=O)Cc2coc3cc(OC)ccc23)c(OC)c1	n	n	-34	n	n	n
O=C(Cc1csc(NC(=O)Nc2ccc(Cl)cc2)n1)NCc1cccnc1	n	n	-32	n	n	x
SMILES	CaV13 ICDI inh	GSIS activator	Ecoli rRNA inh	DENV2 CPE rescue	ERAP1 inh	PGC1a acetyl inh
COc1ccc(CN(C(=O)c2ccc(C)cc2)c2cccc(N)c2)cc1	n	n	n	37.9	n	n
COc1ccc2c3c(n(C)c2c1)[C@@H](CO)N(Cc1ccccc1F)CC31CN(C(=O)C2CC2)C1	x	n	n	n	n	x
Oc1cccc2c(NC(=S)Nc3ccc(SC(F)F)cc3)cccc12	n	n	-41	n	n	x
O=C(CC(c1ccccc1)c1ccco1)N1CCOCC1 (stereo not given)	n	49	x	x	x	n
CCCCN(CCCNC(=S)NCCCc1cnc[nH]1)c1ccc(Br)cn1	n	72	n	n	n	x
CCN(C[C@H]1N[C@@](C)(C(=O)OC)[C@H]2C(=O)N(Cc3ccccc3)C(=O)[C@@H]12)S(=O)(=O)c1ccc(C)cc1	n	n	-21.4	n	n	x
CCC(=O)Nc1ccc2c(c1)C(=O)N(C)C[C@H](OC)[C@H](C)CN(Cc1cccc(F)c1)[C@@H](C)CO2	x	n	n	n	n	n
COc1cccc(/C=C2\Oc3cc(OCC(=O)N4CCCCC4)ccc3C2=O)c1OC	n	n	n	n	n	x
CCN(CC)c1ccc2ccc(=O)oc2c1	u	n	n	n	n	n
O=C1N=C(N2CCN(c3ccccc3)CC2)S/C1=C/c1ccco1	n	x	-38	n	n	x
CCc1cccc2c1Sc1ccccc1CC2N1CCNCC1 (stereo not given)	n	x	-52	n	n	x
CN1CCN(C(=O)C[C@@H]2CC[C@H](NC(=O)c3ccc4c(c3)OCO4)[C@H](CO)O2)CC1	x	n	n	n	n	n
Cc1nnc(SCC(=O)N(C2CCCCC2)C2CCS(=O)(=O)C2)n1N (stereo not given)	n	n	n	34.9	n	x
COCC(=O)N1CCCCN2[C@H](C1)[C@H](c1ccc(C#Cc3ccccc3)cc1)[C@@H]2CO	x	n	n	40	n	n
COc1cc2c(cc1OC)CN(CCC(C)c1ccc(Cl)cc1)CC2 (stereo not given)	n	n	-32.6	n	x	n
Cc1nn(-c2ccccc2)c(N2CCCC2)c1/C=N/NC(=S)Nc1ccc(F)cc1	n	74.5	n	n	n	n
O=C(O)c1ccc(-c2noc(-c3cccc(Cl)c3)n2)cc1	n	n	-23	n	n	n
Cc1ccc(C)c(N2CN(CCC3=CCCCC3)CNC2=S)c1	n	n	-28	n	n	n
C[C@@H]1CN([C@H](C)CO)C(=O)c2cc(C#C[C@@H](C)O)cnc2O[C@@H]1CN(C)C(=O)Nc1ccc(F)cc1	x	n	n	n	n	n
Cc1cccc(C)c1NC(=O)C(C)n1c(-c2ccc(=O)[nH]c2)nc2ccccc21 (stereo not given)	n	n	n	20.7	n	x
